From PubChem
CHX counter: counter-screen hit for Shiga toxin inhibitors, cycloheximide; max response, %; actives 12% (n = 300,000); cell reporter, cycloheximide protein synthesis inhibition counterscreen; in the data active = max response mostly above about 13%, no sharp cut-off; inactive = mostly below about 14%; note: read at 38.3 µM for the half of the compounds with a filed dose; 0% is about no effect
SARS PLP yeast: SARS-CoV PLP inhibition in yeast. S. cerevisiae expressing SARS-CoV PLpro, growth rescue. Potency, µM (series often up to 32.9 µM), without a hit: top-dose activity, positive = growth rescue, hits mostly activators. actives 0.19% (n = 330,000); calls by dose curve; note: potency is the fitted concentration of half-maximal effect; 0% is about no effect; nearly all actives have a fitted effect of over 55% in size
Pf growth 48h: inhibits P. falciparum growth in the first generation, 48 h. P. falciparum luciferase growth in erythrocytes, 48 h. Potency, µM (top dose mostly 28.7 µM), without a hit: top-dose activity change, negative = inhibition, hits mostly inhibitors. actives 5.9% (n = 310,000); note: potency is the fitted concentration of half-maximal effect; % is set by controls: 0 for no effect and ±100 for the full control effect
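Cell-based growth assay: transgenic P. falciparum expressing firefly luciferase, cultured in red cells within RPMI 1640 containing 0.5% w/v Albumax, 24 mM bicarbonate and gentamycin. A drop in luciferase activity indicates inhibition.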
AMA1 RON2 block: disrupts binding of P. falciparum AMA1 to RON2; AID 720542; AlphaScreen AMA1-biotinylated RON2 peptide binding; Potency, µM (doses to about 58.2 µM), inactives show top-dose activity change, negative = inhibition, actives largely listed as inhibitors; actives 0.2% (n = 360,000);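 note: potency is the fitted concentration of half-maximal effect; 0% = vehicle wells and -100% = peptide control; nearly all actives have a fitted effect of over 45% in size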
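AMA1 (3D7) with his tag at 25 nM final met compounds first, then biotinylated RON2 peptide at 25 nM; detection used donor plus acceptor beads, 10 µg/mL apiece, read by AlphaScreen after 30 min at room temperature.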
Shiga inhibitor: blocks Shiga toxin action in Vero cells; Vero cells, Shiga toxin protein synthesis inhibition reporter; inhibition, % at 38.7 µM; actives 9.2% (n = 290,000); AID 2315; in the data active = inhibition mostly above about 28%, no sharp cut-off; inactive = mostly below about 43%; note: 0% is about no effect
Pf growth 96h: P. falciparum growth inhibition at 96 hours | P. falciparum luciferase reporter growth, 96 h | Potency, µM (doses to about 28.7 µM), for inactives: at the highest dose activity change, negative = inhibition, actives largely listed as inhibitors | actives 6.9% (n = 320,000); note: potency is the fitted concentration of half-maximal effect; % is set by controls: 0 for no effect and ±100 for the full control effect
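P. falciparum expressing integrated firefly luciferase grown in erythrocytes (2% hematocrit, 0.05% parasitemia final) with compounds for 96 hours at 37 C, 5% CO2. Growth inhibition read as loss of luminescence after adding luciferase detection reagent.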
An asterisk follows results filed as active. A selection: hits, their analogues and other compounds. The true share with any hit is near 19%. Unless noted, calls come from the whole dose curve; as a rule, active = well fitted curve in the direction sought with a large enough effect; inconclusive = small, poorly fitted or top-dose-only effect, or another doubt; inactive = no such curve, though single readings can be large; an effect the other way counts as inactive or inconclusive.

`O=[N+]([O-])c1ccc(NNC(=S)Nc2ccc(F)cc2)cc1` gave CHX counter 27*, SARS PLP yeast -62%, Pf growth 48h inconclusive, AMA1 RON2 block 31%, Shiga inhibitor 86* and Pf growth 96h inconclusive.
Screening Cn1cccc1/C=N/NC(=O)c1ccc[n+]([O-])c1 returned CHX counter -2, SARS PLP yeast 6%, Pf growth 48h 5%, AMA1 RON2 block 40%, Shiga inhibitor 18 and Pf growth 96h -13%.
For Cc1cccc(CSc2cn(CC(=O)N3CCOCC3)c3ccccc23)c1 the results were CHX counter 42*, SARS PLP yeast -42%, Pf growth 48h 120%, AMA1 RON2 block 2%, Shiga inhibitor 64* and Pf growth 96h 143%.
`COc1ccc2cc(C(C)c3nc4ccccc4c(=O)n3N)ccc2c1` (stereo not given) gave CHX counter -6, SARS PLP yeast inconclusive, Pf growth 48h inconclusive, AMA1 RON2 block -22%, Shiga inhibitor 17 and Pf growth 96h 1.2µM*.
For O=C(NCC1COc2ccccc2O1)c1ccccc1 (stereo not given) the results were CHX counter 50*, SARS PLP yeast 3%, Pf growth 48h 172%, AMA1 RON2 block 13%, Shiga inhibitor 103* and Pf growth 96h -29%.
O=C(c1ccccc1)c1ccc(C(=O)N2CCN(c3ccc(F)cc3)CC2)o1 was read as CHX counter 5, SARS PLP yeast 10%, Pf growth 48h inconclusive, AMA1 RON2 block -6%, Shiga inhibitor 16 and Pf growth 96h 0%.
`COC(=O)c1ccc(NC(=O)c2cccc(Cl)c2)o1` gave CHX counter 24*, SARS PLP yeast -11%, Pf growth 48h 52%, AMA1 RON2 block -8%, Shiga inhibitor 58* and Pf growth 96h 56%.
CCOC(=O)C1CCN(C(=O)CSc2nc3ncccc3[nH]2)CC1 was read as CHX counter 16, SARS PLP yeast 1%, Pf growth 48h 5%, AMA1 RON2 block 2%, Shiga inhibitor -5 and Pf growth 96h inconclusive.
`O=C(CNC(=O)c1ccc2c(c1)OCO2)N/N=C/c1cccc([N+](=O)[O-])c1` gave CHX counter 11, SARS PLP yeast 0%, Pf growth 48h 4%, AMA1 RON2 block -4%, Shiga inhibitor 31 and Pf growth 96h 51%.
`O=[N+]([O-])c1cccc(N/N=C/c2ccc(N3CCOCC3)cc2)c1` gave CHX counter 50*, SARS PLP yeast -13%, Pf growth 48h 67%, AMA1 RON2 block inconclusive, Shiga inhibitor 80* and Pf growth 96h 33%.
Screening COc1ccc(C(=O)C(=O)N2CCC(Cc3ccccc3)CC2)cc1OC returned AMA1 RON2 block 14%.
For COc1cc2c(cc1OC)C1(Nc3c-2c(C)nn3-c2ccccc2)C(=O)Nc2ccccc21 (stereo not given) the results were CHX counter -1, SARS PLP yeast 9%, AMA1 RON2 block -15%, Shiga inhibitor -3 and Pf growth 96h 1.5µM*.
For COc1ccc(N=Nc2nc3cc(Br)c(Br)cc3n2C)c(OC)c1 the results were CHX counter 34*, Pf growth 48h 10µM*, AMA1 RON2 block inconclusive, Shiga inhibitor 35* and Pf growth 96h inconclusive.
CCN1C(=O)[C@H]2[C@H]3CN=C(SC)N3[C@@](C)(C(=O)OC)[C@H]2C1=O was read as AMA1 RON2 block -1%.
O=C(O)CC12CC3CC(C1)CC(n1ncc(NCc4ccco4)c(Cl)c1=O)(C3)C2 was read as CHX counter -3, SARS PLP yeast 0%, Pf growth 48h inconclusive, AMA1 RON2 block 5%, Shiga inhibitor -9 and Pf growth 96h 2%.
`O=C(CCc1nc2ccccc2[nH]c1=O)OCc1ccc(S(=O)(=O)N2CCOCC2)cc1` gave CHX counter -3, SARS PLP yeast -2%, Pf growth 48h inconclusive, AMA1 RON2 block -4%, Shiga inhibitor -3 and Pf growth 96h -42%.
COc1cccc(NC(=O)COc2ccccc2C(N)=O)c1 was read as CHX counter 40*, SARS PLP yeast -4%, Pf growth 48h 225%, AMA1 RON2 block 1%, Shiga inhibitor 60* and Pf growth 96h 270%.
`N=c1c(C(=O)NCC2CCCO2)cc2c(=O)n3ccccc3nc2n1C1CCCCC1` (stereo not given) gave CHX counter -1, SARS PLP yeast 5%, Pf growth 48h -7%, AMA1 RON2 block 0%, Shiga inhibitor -4 and Pf growth 96h 2.6µM*.
`CC(/C=N/NC(=O)C(O)c1ccccc1)=C\c1ccccc1` (stereo not given) gave CHX counter 14*, SARS PLP yeast -2%, Pf growth 48h 64%, AMA1 RON2 block 11%, Shiga inhibitor 45* and Pf growth 96h 43%.
Screening Oc1cccc2cccnc12 returned CHX counter -3, SARS PLP yeast -39%, Pf growth 48h inconclusive, Shiga inhibitor 2 and Pf growth 96h inconclusive.
CC(C)(C)NC(=O)c1cc2c(ccc3ccccc32)oc1=O was read as CHX counter 27*, SARS PLP yeast 5%, Pf growth 48h 22%, AMA1 RON2 block 8% and Pf growth 96h 106%.
Screening CN(C)c1ccc(CNC(=O)c2cc(S(=O)(=O)N3CCOCC3)cn2C)cc1 returned CHX counter -3, SARS PLP yeast 3%, Pf growth 48h 1%, AMA1 RON2 block -4%, Shiga inhibitor -2 and Pf growth 96h inconclusive.
